# Test results as given in the supplement of paper PMC10127200.
# Structures can show the parent of a compound that is named as a salt.
# Tests used:
# Experiment in all cases: Euclidean distance of Cell Painting phenotypic profile (signed KS, 77 features) to DMSO centroid (dimensionless distance); 5 or 10 uM (library dependent); higher = stronger phenotypic change vs DMSO (phenoactivity)
# Conditions in all cases: 48 h
# 786-O = tested on: 786-O
# Method in brief: (§1)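 Stained cells were imaged confocally at 20X with 9 fields per well, after 48 h of exposure to library compounds at 10 or 5 uM (set by library; 0.1% DMSO final). The cells were five cancer lines and a healthy fibroblast line. From the images, Harmony extracted 77 features, each expressed as a signed Kolmogorov-Smirnov statistic relative to same-plate vehicle wells. Phenoactivity is measured as Euclidean distance to the median vehicle profile, using plate-position-corrected, correlation-weighted profiles averaged across replicates at the top dose.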
# A549 = tested on: A549
# Method in brief: as §1
# DU145 = tested on: DU145
# Method in brief: as §1
# FB = tested on: FB
# Method in brief: as §1
# HEPG2 = tested on: HEPG2
# Method in brief: as §1
# OVCAR4 = tested on: OVCAR4
# Method in brief: as §1
SMILES,Euclidean distance (786-O),Euclidean distance (A549),Euclidean distance (DU145),Euclidean distance (FB),Euclidean distance (HEPG2),Euclidean distance (OVCAR4)
Cc1cc(C(C)(C)C)cc(C)c1CC1=NCCN1 [Xylometazoline HCl],0.708,0.547,0.707,0.795,0.707,0.903
CCCCCNC(=N)N/N=C/c1c[nH]c2ccc(OC)cc12 [Tegaserod Maleate],5.85,4.48,5.39,6.34,4.98,5.08
CN(C)CC(c1ccc(O)cc1)C1(O)CCCCC1 (stereo not given) [Desvenlafaxine],0.678,0.707,0.899,0.932,0.34,1.95
C[C@]12CCC(=O)C=C1CC[C@@H]1[C@@H]2[C@@H](O)C[C@@]2(C)[C@H]1CC[C@]2(O)C(=O)CO [Hydrocortisone],0.925,1.63,2.09,1.56,0.62,2.31
COc1cc(/C=C/C(=O)CC(=O)/C=C/c2ccc(O)c(OC)c2)ccc1O [Curcumin],1.77,2.12,1.22,3.06,2.02,1.2
CC1(C)CCC(c2ccc(Cl)cc2)=C(CN2CCN(c3ccc(C(=O)NS(=O)(=O)c4ccc(N[C@H](CCN5CCOCC5)CSc5ccccc5)c(S(=O)(=O)C(F)(F)F)c4)cc3)CC2)C1 [ABT-263 (Navitoclax)],1.75,2.22,1.24,1.16,1.25,0.98
COc1ccc2cc([C@H](C)C(=O)O)ccc2c1 [Naproxen],0.797,0.78,1.05,0.816,1.13,1.28
CN(C)c1cccc(-c2c3c(=O)n(-c4ccccc4Cl)[nH]c3cc(=O)n2C)c1,1.01,1.99,1.08,0.844,0.852,1.39
CC1(C)S[C@@H]2[C@H](NC(=O)[C@H](N)c3ccc(O)cc3)C(=O)N2[C@H]1C(=O)O [Amoxicillin Sodium],1.03,1.17,1.56,1.06,1.08,1.78
C[C@H](CCC(=O)O)[C@H]1CC[C@H]2[C@@H]3[C@H](O)C[C@@H]4C[C@H](O)CC[C@]4(C)[C@H]3CC[C@]12C [Chenodeoxycholic Acid],0.805,0.691,0.826,0.881,0.737,1.08
COc1cc(N)c(Cl)cc1C(=O)NC1CCN(Cc2ccccc2)CC1 [Clebopride (malate)],1.13,0.613,1.21,1.12,0.547,0.852
Nc1ncnc2c1c(-c1cnc3[nH]ccc3c1)nn2C1CCCC1,4.92,5.03,4.39,4.32,4.53,3.29
CO[C@@H]1[C@@H](O[C@@H]2O[C@H](C)[C@@H](O[C@H]3C[C@@](C)(O)[C@@H](OC(=O)CC(C)C)[C@H](C)O3)[C@H](N(C)C)[C@H]2O)[C@@H](CC=O)C[C@@H](C)[C@@H](O)/C=C/C=C/C[C@@H](C)OC(=O)C[C@H]1O [Kitasamycin],0.871,1.1,1.49,0.973,0.78,0.761
CS(=O)(=O)CCNCc1ccc(-c2ccc3ncnc(Nc4ccc(OCc5cccc(F)c5)c(Cl)c4)c3c2)o1,3.78,3.57,3.75,4.09,4.37,3.36
COc1ccc2[nH]c([S+]([O-])Cc3ncc(C)c(OC)c3C)nc2c1 (stereo not given) [Omeprazole Sodium],1.03,1.11,2.39,0.71,0.957,1.07
CCCCc1nc(C)c(CC(=S)N(C)C)c(=O)n1Cc1ccc(-c2ccccc2-c2nnn[nH]2)cc1 [Fimasartan],0.829,0.807,0.902,0.862,0.679,0.989
CCCCOc1cc(C(=O)OCCN(CC)CC)ccc1N [Oxybuprocaine HCl],1.13,0.889,1.18,0.902,0.935,1.1
CNCCC=C1c2ccccc2CCc2ccccc21 [Nortriptyline hydrochloride],1.69,1.13,1.37,1.82,1.8,1.69
CCCCCCOC(=O)NC(=N)c1ccc(NCc2nc3cc(C(=O)N(CCC(=O)OCC)c4ccccn4)ccc3n2C)cc1 [Dabigatran Etexilate],1.9,1.35,1.17,1.58,1.58,1.47
C/C=C(/C(=C/C)c1ccc(O)cc1)c1ccc(O)cc1 [Dienestrol],0.782,0.603,0.8,0.859,0.715,0.784
